Test: hepatitis C replication reporter changes, two-sided – Huh7 cells, luciferase reporter, HCV replication inhibitor project, primary screen (AID 1109);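 note: huh7 hepatoma cells harbouring a luciferase neomycin HCV replicon reporter; luciferase luminescence as measure of HCV replicon replication; test concentration not given here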
Details: Huh7 HCV replicon luciferase reporter, 48 h; higher = more signal
COCCOC(=O)N1C(=O)[C@@]2(c3cc(C#CCC(C(=O)OC)C(=O)OC)ccc31)[C@H](C(=O)N1CCCCCCC1)[C@H]1C(=O)O[C@H](c3ccccc3)[C@H](c3ccccc3)N1[C@@H]2c1ccc(OCCO)cc1 showed a z-score of -0.981.
C=C(CCCC)/C(=C/C[C@H](OC(C)=O)c1ccc(CO)o1)c1cnc2ccccc2c1 gave a z-score of -1.54.
Compound [N-]=[N+]=NCc1ccccc1[C@@H]1OC(c2ccc(OCCCO)cc2)=N[C@]1(Cc1ccccc1)C(=O)N1CCCCC1 has a z-score of -2.79.
C=CCNC(=O)[C@@H]1[C@H]2C(=O)O[C@H](c3ccccc3)[C@H](c3ccccc3)N2[C@H](c2ccc(OCCO)cc2)[C@@]12C(=O)Nc1ccccc12 gave a z-score of -1.72.
With O=C1OCCC=C[C@H]2OC34C=CCN(Cc5ccccc5)C(=O)[C@H]3N(CCCCCO)C(=O)[C@@H]4C12 (stereo partly drawn) the z-score was -0.481.
With COc1ccccc1CN1C(=O)c2ccccc2[C@@H](C(=O)NCCN2CCOCC2)[C@@H]1c1ccc(CO)cc1 the z-score was -1.64.
CN1CCC(CCCO)=CC1c1ccc(CN2CCCC2)cc1 (stereo not drawn) gave a z-score of -1.94.
COCCOC(=O)N1C(=O)[C@@]2(c3cc(C#CCCO)ccc31)[C@H](c1ccc(O)cc1)N1[C@H](c3ccccc3)[C@H](c3ccccc3)OC(=O)[C@H]1[C@@H]2C(N)=O gave a z-score of -0.016.
C[C@]1(C(=O)NCc2ccccc2)c2ccccc2C(=O)N(Cc2ccc(OC(F)(F)F)cc2)[C@H]1c1ccc(CO)cc1 gave a z-score of 0.0711.
In the case of COc1ccc([Si](C)(C)[C@@H]2[C@@H](CCn3cc([C@H](O)c4ccccc4)nn3)O[C@]3(C(=O)N(Cc4ccc(N5C(=O)c6cccc7cccc5c67)cc4)c4ccccc43)[C@H]2C)cc1, the z-score is reported as -2.88.
[N-]=[N+]=NCc1ccccc1C[C@@]1(C(=O)NCC(O)CO)N=C(c2ccc(OCCCO)cc2)O[C@@H]1c1ccccc1CN=[N+]=[N-] (stereo partly drawn) gave a z-score of -1.73.
C=CC[C@@H](OC(=O)Nc1ccc(OC)cc1)c1ccc(O)c2ccccc12 showed a z-score of -3.47.
CCOC(=O)C[C@H]1[C@H](OC(=O)c2ccccc2-c2ccccc2)[C@@H](NC(=O)c2ccc3ccccc3c2)c2cc(OCCCO)ccc2N1C(=O)c1ccc2ccccc2n1 showed a z-score of -1.08.
For N#Cc1ccc(NN2C(C(O)c3ccc([N+](=O)[O-])cc3)C=CC3C(=O)N(c4ccccc4)C(=O)C32)cc1 (stereo not drawn), the z-score was 0.69.
Work on [N-]=[N+]=NCc1ccccc1[C@@H]1OC(c2ccc(OCCCO)cc2)=N[C@]1(Cc1ccccc1N=[N+]=[N-])C(=O)NCc1ccccc1 yielded a z-score of -1.64.
For CCOC(=O)C[C@H]1[C@H](OC(=O)c2ccc(-c3ccccc3)cc2)[C@@H](NC(=O)c2ccc3ccccc3c2)c2cc(OCCCO)ccc2N1C(=O)Cc1ccc(OC)cc1, the z-score was -0.983.
CC(C)NC(=O)[C@@H]1c2ccccc2C(=O)N(Cc2ccccc2Cl)[C@H]1c1ccc(CO)cc1 showed a z-score of -0.657.
CCCCC(CC)C(O)C1C=CC2C(=O)N(c3ccccc3)C(=O)C2N1Nc1ccccc1 (stereo not drawn) showed a z-score of -1.71.
In the case of CC(C)C[C@@H]1NC(=O)[C@H]2C[C@@H](C(=O)NCCCCCNC(=O)CS)[C@@H](c3cccc(OCCO)c3)N2C1=O, the z-score is reported as -0.265.
For CCC[C@@H]1C=C(C(=O)O)[C@H](c2ccc(C)cc2)N1S(=O)(=O)c1ccc(C)cc1, the z-score was 0.641.
In the case of [N-]=[N+]=NCc1ccccc1[C@H]1OC(c2ccc(OCCCO)cc2)=N[C@@]1(CCS(=O)(=O)c1ccccc1)C(=O)N1CCOCC1, the z-score is reported as -1.27.
C=CC(COC(C)=O)NS(=O)(=O)c1ccc(Br)cc1 (stereo not drawn) showed a z-score of -0.437.
For COCCOC(=O)N1C(=O)[C@@]2(c3cc(C#CCC(C(=O)OC)C(=O)OC)ccc31)[C@H](C(=O)N1CCN(c3ncccn3)CC1)[C@H]1C(=O)O[C@H](c3ccccc3)[C@H](c3ccccc3)N1[C@@H]2c1ccc(OCCO)cc1, the z-score was -0.974.
Cc1cc(C)c(C(O)C2C=CC3C(=O)N(c4ccccc4)C(=O)C3N2Nc2ccc(C#N)cc2)c(C)c1 (stereo not drawn) gave a z-score of -0.111.
For Cc1ccc(S[C@]2(C(=O)NC3CC3)CC(=O)N(C3CCCCC3)[C@@H]2c2ccc(CO)cc2I)cc1, the z-score was -2.79.
CC(C)CNC(=O)[C@@]1(c2ccc([N+](=O)[O-])cc2)CC(=O)N(CC23CC4CC(CC(C4)C2)C3)[C@@H]1c1ccc(CO)cc1I gave a z-score of -3.18.
Compound CC(C)c1ccc(NN2C(C(O)c3c(F)cccc3Cl)C=CC3C(=O)N(c4ccccc4)C(=O)C32)cc1 (stereo not drawn) has a z-score of -0.242.
COCCOC(=O)N1C(=O)[C@@]2(c3cc(C#CCNC(N)=O)ccc31)[C@H](c1ccc(O)cc1)N1[C@H](c3ccccc3)[C@H](c3ccccc3)OC(=O)[C@H]1[C@@H]2C(=O)Nc1nc2ccccc2s1 showed a z-score of 0.171.

Reference: PubChem BioAssay
